Assay results as given in PubChem BioAssay.

tested on: Sonic hedgehog protein (Shh); test: small-molecule binders of Shh protein, primary screen, biochemical, small-molecule microarray, 635/667 nm fluorescence (AID 1151); conditions: small-molecule microarray binding, 635 nm fluorescence; higher = more signal;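 note: Shh protein binding to compounds spotted on small-molecule microarray slides; score combines spot fluorescence intensity with signal-to-noise across triplicate slides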

| SMILES | composite z-score |
| --- | --- |
| CCC#CCN(Cc1ccccc1Br)[C@H](/C=C/C1CC1)[C@@H](O)Cc1ccccc1 | -0.643 |
| CCCCN1CC=CC23O[C@@H]4/C=C\CCCOC(=O)C4[C@H]2C(=O)N(CCO)[C@@H]3C1=O (stereo partly specified) | -0.214 |
| C=CCNC(=O)[C@@H]1[C@H]2C(=O)O[C@H](c3ccccc3)[C@H](c3ccccc3)N2[C@H](c2ccccc2OCCO)[C@@]12C(=O)N(C(=O)OCCOC)c1ccc(C#CC3(O)CCCCCC3)cc12 | 1.58 |
| O=C(C1N=C(c2ccc(OCCCO)cc2)N(c2ccccc2)O1)N1CCCCC1 (stereo unspecified) | 0.17 |
| CN(C)CCCCCCNC(=O)[C@@H]1C[C@@H]2C(=O)N3CCC[C@H]3C(=O)N2[C@@H]1c1cccc(OCCO)c1 | 1.54 |
| COC(=O)[C@@]1(Cc2ccccc2)[C@H]2c3cc(C(=O)N(C)C)n(Cc4ccc(C)o4)c3C[C@H]2CN1C(=O)c1ccccc1 | 0.406 |
| O[C@@H](Cc1ccccc1)[C@@H](/C=C/C1CC1)N(CC#Cc1ccccc1)Cc1ccccc1Br | -1.5 |
| COCC(=C=CC[C@H](O)c1ccc(OCCO)cc1)CCO | 1.96 |
| NCCCCCNC(=O)[C@H]1C[C@H]2C(=O)N3CCC[C@H]3C(=O)N2[C@H]1c1cccc(OCCO)c1 | 0.148 |
| CCCC[C@@H]1C[C@H]1[C@@H](NC(=O)c1cccs1)c1ccccc1C(F)(F)F | -0.142 |
| CCOC(=O)C[C@H]1[C@H](OC(=O)Cc2ccc3c(c2)OCO3)[C@@H](NC(=O)C2CCCCC2)c2cc(OCCCO)ccc2N1C(=O)c1ccccc1 | 0.0725 |
| COc1cc(C(O)C2C=CC3C(=O)N(C)C(=O)C3N2Nc2ccccc2)cc(OC)c1OC (stereo unspecified) | -0.153 |
| COc1ccc([Si](C)(C)[C@@H]2[C@@H](CC(=O)N3Cc4ccccc4C[C@H]3CO)O[C@]3(C(=O)N(Cc4ccc(N5C(=O)c6cccc7cccc5c67)cc4)c4ccccc43)[C@H]2C)cc1 | 1.69 |
| C=CCC(OC(C)=O)[C@@H]1[C@@H](N(Cc2ccc(-c3cccc(C(F)(F)F)c3)o2)C(=O)c2ccc(-c3ccccc3)cc2)c2cc(OCCCO)ccc2N1C(=O)Cc1ccc2ccccc2c1 (stereo partly specified) | -0.0629 |
| C=CCNC(=O)[C@H]1[C@@H]2C(=O)O[C@@H](c3ccccc3)[C@@H](c3ccccc3)N2[C@@H](c2ccccc2OCCO)[C@]12C(=O)N(C(=O)OCCOC)c1ccc(C#CC3(O)CCCCCC3)cc12 | 1.57 |
| COc1ccc([Si](C)(C)[C@@H]2[C@@H](CCO)O[C@]3(C(=O)N(Cc4cccc(NC(=O)[C@H](C)O)c4)c4ccccc43)[C@H]2C)cc1 | 0.533 |
| CCCCC[C@H]1OC[C@@]23C=C(Br)[C@@H](CC12)[C@@]1(CO1)C3=O (stereo partly specified) | 0.647 |
| C=CCN1Cc2ccccc2[C@@H]2OC(c3ccc(OCCCO)cc3)=N[C@]2(CC=C)C1=O | 1.81 |

| SMILES | composite z-score |
| --- | --- |
| Cc1ccc(NN2C(C(O)c3c(F)cccc3Cl)C=CC3C(=O)N(C4CCCCC4)C(=O)C32)cc1 (stereo unspecified) | -0.216 |
| CCCCC(CC)C(O)C1C=CC2C(=O)N(c3ccccc3)C(=O)C2N1Nc1ccc(C#N)cc1 (stereo unspecified) | -0.387 |
| NC(=O)[C@H]1[C@@H]2C(=O)O[C@@H](c3ccccc3)[C@@H](c3ccccc3)N2[C@@H](c2ccc(OCCO)cc2)[C@]12C(=O)Nc1ccc(C#CCCO)cc12 | 0.177 |
| CCC1=C2CN(Cc3ccccc3)[C@@H](C(=O)Cc3ccccc3)C2C=CCC1 (stereo partly specified) | 0.553 |
| [N-]=[N+]=Nc1ccccc1C[C@]1(C(=O)NCC(O)CO)COC(c2ccc(OCCCO)cc2)=N1 (stereo partly specified) | -1.46 |
| CCCC=C(CCC)[C@@H](NP(=O)(c1ccccc1)c1ccccc1)c1ccc(-c2ccccc2)cc1 | -0.0804 |
| CCOC(=O)C[C@H]1[C@H](OC(=O)c2ccc(C(=O)c3ccccc3)cc2)[C@@H](NC(=O)c2ccc(-c3ccccc3)cc2)c2cc(OCCCO)ccc2N1C(=O)Cc1ccc(OC)cc1 | -0.235 |
| CO[C@H]1O[C@H](CO)[C@@H](OC(=O)CCc2ccccc2)[C@@H]2OC(=O)[C@@H](Cc3ccccc3)C/C=C/C[C@H](Cc3ccccc3)C(=O)O[C@@H]12 | 0.476 |
| CCOC(=O)C1=C[C@@H](c2ccccc2)N(S(=O)(=O)c2ccc(C)cc2)[C@H]1c1ccc(OC)cc1 | -0.0921 |
| [N-]=[N+]=Nc1ccccc1C[C@]1(C(=O)NCCN2CCOCC2)COC(c2ccc(OCCCO)cc2)=N1 | 0.0324 |
| COc1ccc([Si](C)(C)[C@H]2[C@H](CC(=O)N3Cc4ccccc4C[C@H]3CO)O[C@@]3(C(=O)N(Cc4ccc(N5CCOC5=O)cc4)c4ccccc43)[C@@H]2C)cc1 | 2.05 |
| CS(=O)(=O)CCOC(=O)C1=CC(c2ccc(CO)cc2)=CC(C2CC2)N(Cc2sc3ccccc3c2Cl)C=C1C(=O)OCCS(C)(=O)=O (stereo unspecified) | 1.23 |
| CCCCNC(=O)c1ccc(C#CC(C)(C)C)c(OC(C)=O)c1 | 0.804 |
| O=C1C2C=CC(C(O)c3ccco3)N(Nc3ccccc3F)C2C(=O)N1c1ccccc1 (stereo unspecified) | 0.155 |
| COc1cc(NN2C(C(O)c3ccco3)C=CC3C(=O)N(C)C(=O)C32)cc(OC)c1OC (stereo unspecified) | 0.0765 |
| COC(=O)[C@@]1(Cc2ccc(F)cc2)[C@H]2c3cc(C(=O)N(C)C)n(CCc4ccc(OC)c(Br)c4)c3C[C@H]2CN1C(=O)c1ccccc1 | -1.09 |
| CC(C)[Si](C#CCCCC#N)(O[C@H](c1ccccc1)c1cn(Cc2ccccc2)nn1)C(C)C | 0.531 |
| COCCOC(=O)N1C(=O)[C@@]2(c3cc(C#CC4(O)CCCCCC4)ccc31)[C@H](C(=O)Nc1nc3ccccc3s1)[C@H]1C(=O)O[C@H](c3ccccc3)[C@H](c3ccccc3)N1[C@@H]2c1ccc(O)cc1 | 1.52 |
